The list is not random: actives were taken first. Their share in the collection is about 1.1%.
PTHR1 ag: qHTS for PTHR1 Agonists: Primary Screen. Parathyroid hormone/parathyroid hormone-related peptide receptor (Homo sapiens), Q03431. HEK293 GP2 PTHR1 cells, GloSensor cAMP luminescence, 1 h. Potency, µM (titrated, usually from 115 µM), without a hit: at the highest dose activation, hits mostly activators. 410,000 compounds, 0.075% hits; further: potency means the concentration at half of the fitted maximal effect; nearly all actives have a fitted effect of over 55% in size
Target sequence (Q03431 whole entry, looked up): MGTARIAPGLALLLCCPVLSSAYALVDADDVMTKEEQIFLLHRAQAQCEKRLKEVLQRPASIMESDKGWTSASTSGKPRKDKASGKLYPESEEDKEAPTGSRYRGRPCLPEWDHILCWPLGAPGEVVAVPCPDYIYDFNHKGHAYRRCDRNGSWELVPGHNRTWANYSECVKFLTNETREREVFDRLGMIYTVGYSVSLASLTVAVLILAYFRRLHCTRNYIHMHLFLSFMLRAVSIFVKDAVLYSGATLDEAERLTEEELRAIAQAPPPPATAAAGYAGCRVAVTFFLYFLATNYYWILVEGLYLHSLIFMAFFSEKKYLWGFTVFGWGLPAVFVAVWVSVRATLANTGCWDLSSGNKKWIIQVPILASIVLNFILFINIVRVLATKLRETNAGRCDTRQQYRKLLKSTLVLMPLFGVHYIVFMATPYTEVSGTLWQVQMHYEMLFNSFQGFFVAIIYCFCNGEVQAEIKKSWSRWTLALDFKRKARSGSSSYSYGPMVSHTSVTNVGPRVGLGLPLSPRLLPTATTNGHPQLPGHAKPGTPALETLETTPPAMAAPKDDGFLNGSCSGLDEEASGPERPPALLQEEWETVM
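HEK-293-derived GP2 cells expressing PTHR1 and a GloSensor cAMP reporter, 3,000/well, plated overnight, given luciferin plus IBMX (each 0.5 mM as added) for 1 h at 37 °C, then compound for 1 h at 37 °C. Luminescence was read after 15 min at room temperature.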
LDHA block: qHTS assay for inhibitors of human lactate dehydrogenase; purified LDHA, NADH/diaphorase-resazurin fluorescence; active compounds read low; L-lactate dehydrogenase A chain (Homo sapiens), P00338; 480,000 compounds, 0.15% hits; activity change, % (values are at about 110 or 230 µM); AID 1347041, 2019; in the data active means activity change below about -30%; inconclusive means mostly about -25% to -30%;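 further: plate controls were DMSO wells for no effect and wells without enzyme for full effect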
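Enzyme activity of human lactate dehydrogenase 5 (2 nM; 0.06 mM NADH, 0.2 mM pyruvate, 5 min, RT) is measured via a resazurin/diaphorase fluorescence readout of residual NADH.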
RGS4 inhibitor: Inhibitors of Regulator of G Protein Signaling (RGS) 4: qHTS; 390,000 compounds, 0.039% hits; Potency, µM (titrated, usually from 114 µM), inactives show top-dose activity change, negative = inhibition, usual class: inhibitors; AID 504845, 2011; Transcreener GDP fluorescence polarization, RGS4-accelerated GTP hydrolysis; further: potency means the concentration at half of the fitted maximal effect; on the % scale 0 is the no-effect control and ±100 the full control effect; nearly all actives have a fitted effect of over 75% in size
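MLSMR compounds (23 nl, pin-transferred) preincubated 10 min at room temperature with a 500nM (2x) first reagent, then RGS4 at 900nM (2x) plus Transcreener GDP mix added; fluorescence polarization (620/688 nm) read before and after 90 min at 30 °C.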
BRCA1 expr act: qHTS Assay to Identify Small Molecule Activators of BRCA1 Expression | MCF7-BRCA1-FFLuc reporter, luminescence, 48 h; response scale: scaled: vehicle 0%, 10 µM genistein 100% | Potency, µM (highest dose often 46.1 µM), for inactives: top-dose activation, actives largely listed as activators | 380,000 compounds, 1.1% hits | AID 624202, 2012; further: potency means the concentration at half of the fitted maximal effect; nearly all actives have a fitted effect of over 80% in size
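Cells: MCF7-BRCA1-FFLuc, 2000/well. Exposure: 48 h, 37 °C, 5% CO2. Read: luminescence, 15 min post-substrate. Controls: genistein 10 microM (maximal activation), DMSO (neutral).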
p53 reactivation: qHTS assay for re-activators of p53 using a Luc reporter; H1299 p53-A138V BP100-luciferase reporter, luminescence, 24 h; Potency, µM (top dose mostly 92.2 µM), for inactives: at the highest dose activity change, positive = activation, most hits filed as activators; 320,000 compounds, 0.063% hits; AID 504706, 2011; further: potency means the concentration at half of the fitted maximal effect; % of control where 0% means no effect; nearly all actives have a fitted effect of over 45% in size
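H1299 (p53-null), stable ts p53-A138V + BP100-Luc; 1000 cells/well, Opti-MEM/10% FBS; cpd 4 pt, 1:5; 24 h, 37 deg C, 5% CO2; detection reagent 10 min RT; luminescence.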
* marks the source's active call; other numbers are inactive results; i = inactive; ? = inconclusive; . = no result given; [ ] = another dose, or the depositor's remark. Unless noted, the call rests on the fitted dose curve; in most records, active means well fitted curve in the direction sought with a large enough effect; inconclusive means small, poorly fitted or top-dose-only effect, or another doubt; inactive means no such curve, though single readings can be large; an effect the other way counts as inactive or inconclusive.

SMILES | PTHR1 ag | LDHA block | RGS4 inhibitor | BRCA1 expr act | p53 reactivation
CC(C)=CC(=O)Nc1ccc(OCc2ccccc2)cc1 | i | -5.0 | -11.8% | 2.82µM* | 0.2%
C=CCOc1ccc(/C=N/Nc2ccccn2)cc1OC | i | -4.3 | 2.4% | 5.01µM* | 10.2%
Cc1ccc2nc(C)cc(C(=O)NCc3ccco3)c2c1 | . | 21.8 | . | . | .
COc1cc(Cl)ccc1OCc1cc(C(=O)N(C)CC2CCCCO2)no1 (configuration not stated) | -29.0% | -1.2 | -5.2% | ? | ?
CC(C)OC(=O)c1cccc(NC(=O)c2ccccc2)c1 | -32.0% | -7.5 | 20.4% | 11.2µM* | ?
CCOc1ccc(O)c(C=NC2CCCC2)c1 | . | 10.2 | . | . | .
CN1/C(=C\C=C2/C(=O)Oc3ccccc3C2=O)C(C)(C)c2ccccc21 | -13.4% | -49.9* | ? | 18.5% | -2.0%
Oc1ccc(Cl)cc1C1=NNC(c2ccc(Cl)cc2)C1 (configuration not stated) | -46.2% | -7.0 | 3.9% | -69.2% | 28.2µM*
Nc1nc(CSc2ncccn2)nc(Nc2ccccc2)n1 | i | -6.4 | -26.4% | 3.98µM* | ?
O=C1CCCCC1c1cccc2ccccc12 (configuration not stated) | i | -10.4 | 16.0% | 4.5% | -9.1%
O=C(/C=C/Nc1ccc(F)cc1)c1ccco1 | -8.5%[57.5 µM] | -5.8 | -24.2% | -27.1% | 44.7µM*
CC(C)C(=O)Nc1ccc(C(=O)c2ccccc2)cc1 | -13.1%[57.5 µM] | -11.1 | 0.9% | 11.2µM* | 19.9%
CSc1nc2ccc(NC(=O)c3cccs3)cc2s1 | -8.6% | -1.8 | -12.6% | 4.47µM* | ?
COc1cc(C)ccc1OCc1cc(C(=O)N(Cc2c(C)nn(C)c2C)C2CC2)no1 | -18.1% | 0.9 | 26.0% | 12.6µM* | ?
c1csc(CNCCCn2ccnc2)c1 | . | 8.4 | . | . | .
Cc1cc(C(=O)COC(=O)c2ccc(O)cc2)c(C)n1-c1ccccc1F | -27.6% | -6.3 | -6.5% | -3.3% | 7.1%
CCCCOc1ccc(C(=O)N2CCC(C)CC2)cc1 | -9.3%[57.5 µM] | 0.8 | -10.4% | 61.1% | 3.6%
Cc1ccc2sc(-c3ccccc3)nc2c1 | . | 8.6 | . | . | .
OC(c1ccc(Cl)cc1)c1ncc(-c2ccccc2Cl)[nH]1 (configuration not stated) | -2.2% | -12.3 | . | 5.8% | .
COCCn1c(C)cc(C(=O)CSc2ccc(NC(C)=O)cc2)c1C | -7.5% | -5.2 | -17.4% | 7.08µM* | 3.8%
CC(=O)Nc1sc2c(c1-c1ccc(C(=O)O)cc1)CCNC2 | . | 5.9 | . | . | .
O=C(Nc1ccc2ncccc2c1)c1cc(Cl)ccc1Cl | -12.5% | -0.8 | -7.4% | 7.94µM* | 10.8%
C=CCSc1n[nH]c(-c2ccc(OCCCC)cc2)n1 | -35.9% | -1.2 | -1.4% | 7.94µM* | ?
COCCn1c(C)cc(C(=O)COC(=O)c2cncc(Br)c2)c1C | -26.1% | -1.5 | -5.1% | ? | ?
Cc1ccc(-c2nc3ccc(C)cn3c2Cc2ccccc2C(F)(F)F)cc1 | -68.5% | 5.7 | . | ? | .
SMILES | PTHR1 ag | LDHA block | RGS4 inhibitor | BRCA1 expr act | p53 reactivation
CCOC(=O)c1ccc2ncc(-c3ccccc3)nc2c1 | -18.2% | -5.3 | -2.5% | 12.6µM* | ?
O=C(Nc1ccccc1N1CCCC1)c1ccc(Br)o1 | i | 3.0 | 13.4% | 33.0% | 6.9%
CC(NC(=O)c1cc(COc2c(F)cccc2F)on1)c1cnn(-c2ccccc2)c1 (configuration not stated) | -46.2% | 1.0 | -13.6% | 7.08µM* | 6.1%
COc1ccc2cc3cc(C(=O)N4CC(C)CC(C)C4)oc3nc2c1 (configuration not stated) | -17.6% | -1.0 | 28.5% | 10µM* | 25.0%
Cn1nc(C(=O)N(Cc2ccccc2F)C2CC2)c2ccccc2c1=O | . | -1.2 | . | . | .
CCN(CC)CCNC(=O)NC(=O)c1ccccc1 | . | -7.6 | . | . | .
Cc1ccc(-c2noc(-c3ccno3)n2)cc1 | -7.8% | -3.7 | -38.3% | 8.91µM* | 18.3%
